High-throughput results from PubChem.
Pf growth 48h = Primary qHTS for delayed death inhibitors of the malarial parasite plastid, 48 hour incubation | P. falciparum luciferase growth in erythrocytes, 48 h | Potency, µM (titrated, usually from 28.7 µM), for the others: at the highest dose activity change, negative = inhibition, usual class: inhibitors | hit rate 5.9% among 310,000 | AID 504832, 2011; note: % is set by controls: 0 for no effect and ±100 for the full control effect
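Firefly luciferase activity from engineered P. falciparum reports growth; inhibitors lower the luminescent signal. Cultures contained 2% hematocrit erythrocytes at 0.1% final parasitemia.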
SARS PLP yeast = qHTS of Yeast-based Assay for SARS-CoV PLP; S. cerevisiae expressing SARS-CoV PLpro, growth rescue; Potency, µM (series often up to 32.9 µM), for the others: top-dose activity, positive = growth rescue, usual class: activators; hit rate 0.19% among 330,000; calls by dose curve; note: 0% is about no effect; nearly all actives have a fitted effect of over 55% in size
AmpC detergent = qHTS Inhibitors of AmpC Beta-Lactamase (assay with detergent); hit rate 0.041% among 370,000; AmpC hydrolysis of nitrocefin, absorbance 480 nm, 0.01% Triton; Potency, µM (titrated, usually from 114 µM), for inactives: at the top dose activity change, negative = inhibition, most hits filed as inhibitors; AID 485294, 2010; P00811;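 note: 0% = no-compound wells and -100% = no-enzyme wells; nearly all actives have a fitted effect of over 25% in size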
Target sequence (P00811 whole entry, looked up): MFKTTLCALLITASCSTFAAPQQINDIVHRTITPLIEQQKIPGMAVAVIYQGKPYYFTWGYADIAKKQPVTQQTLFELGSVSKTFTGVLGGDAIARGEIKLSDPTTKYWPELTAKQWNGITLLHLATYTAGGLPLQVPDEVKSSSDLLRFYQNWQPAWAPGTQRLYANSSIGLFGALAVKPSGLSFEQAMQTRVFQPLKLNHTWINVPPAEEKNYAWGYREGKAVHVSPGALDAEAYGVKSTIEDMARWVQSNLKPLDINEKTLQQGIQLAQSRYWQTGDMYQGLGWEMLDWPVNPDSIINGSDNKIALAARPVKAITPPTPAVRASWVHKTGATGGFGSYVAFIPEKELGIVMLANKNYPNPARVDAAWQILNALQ
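AmpC (5.3 nM in the dispensed reagent) in 20 mM phosphate pH 7.0 with 0.01% (detergent screen) or 0.0001% Triton X-100 was preincubated with compounds for 15 min at room temperature. Nitrocefin was then added from an 800 uM solution, and hydrolysis was followed at 480 nm.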
Sm TGR inh = qHTS Assay for the Inhibitors of Schistosoma Mansoni Peroxiredoxins. Schistosoma mansoni thioredoxin glutathione reductase (TGR), Q962Y6. purified TGR, DTNB reduction, TNB absorbance 405 nm. Potency, µM (series often up to 114 µM), for the others: at the highest dose activity change, negative = inhibition, actives largely listed as inhibitors. hit rate 3% among 360,000; note: % is set by controls: 0 for no effect and ±100 for the full control effect; nearly all actives have a fitted effect of over 60% in size
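First, TGR (20 nM dispensed) and NADPH were mixed with compound. Second, a 15 min room-temperature incubation followed. Third, further NADPH and then DTNB were added to start the reaction. Finally, TNB absorbance was monitored kinetically.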
AmpC inh no detg = qHTS Inhibitors of AmpC Beta-Lactamase (assay without detergent); Potency, µM (titrated, usually from 57.1 µM), inactives show at the highest dose activity change, negative = inhibition, actives largely listed as inhibitors; AmpC nitrocefin hydrolysis, absorbance 480 nm, 0.0001% Triton; hit rate 0.52% among 330,000; AID 485341, 2010; P00811;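 note: plate controls were no compound for no effect and no enzyme for full effect; nearly all actives have a fitted effect of over 20% in size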
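AmpC (5.3 nM in the dispensed reagent) in 20 mM phosphate pH 7.0 with 0.01% (detergent screen) or 0.0001% Triton X-100 was preincubated with compounds for 15 min at room temperature. Nitrocefin was then added from an 800 uM solution, and hydrolysis was followed at 480 nm.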
Pf growth 96h = Primary qHTS for delayed death inhibitors of the malarial parasite plastid, 96 hour incubation; AID 504834, 2011; Potency, µM (top dose mostly 28.7 µM), for the others: at the highest dose activity change, negative = inhibition, most hits filed as inhibitors; P. falciparum luciferase reporter growth, 96 h; hit rate 6.9% among 320,000; note: % is set by controls: 0 for no effect and ±100 for the full control effect
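96 h incubation, 37 C, 5% CO2, of luciferase-reporter P. falciparum-infected RBCs (2% hematocrit, 0.05% parasitemia final) with test compounds; endpoint luminescence.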
Starred values were filed as active, the others as inactive; ? = inconclusive; . = not tested or not shown; [ ] = remark or other dose. The list is not random: actives were taken first. Their share in the collection is about 12%. Unless noted, calls come from the whole dose curve; as a rule, active = well fitted curve in the direction sought with a large enough effect; inconclusive = small, poorly fitted or top-dose-only effect, or another doubt; inactive = no such curve, though single readings can be large; an effect the other way counts as inactive or inconclusive. Potency is the fitted concentration of half-maximal effect.

SMILES	Pf growth 48h	SARS PLP yeast	AmpC detergent	Sm TGR inh	AmpC inh no detg	Pf growth 96h
CCN(Cc1ccccc1)C(=O)CCCOc1ccccc1	47%	-3%	-7%	-7%	29%	-18%
CCN(CC)CCN1C(=O)C2C3c4ccccc4C(c4ccccc43)C2C1=O (stereo not drawn)	?	7%	1%	6%	33%	5.2µM*
CC1CCCCN1Cc1c(O)ccc2c(=O)c(-c3nc4ccccc4s3)c(N)oc12 (stereo not drawn)	0.83µM*	14%	-1%	2%	190%	1µM*
CCOC(=O)c1c(C)[nH]c(C)c1C(=O)COC(=O)COc1ccc(Cl)c(C)c1	?	0%	?	-1%	55%	9%
Cc1nc2ccc(C(=O)OCc3nnc(-c4ccc(Br)cc4)o3)cc2nc1C	-4%	-1%	-3%	-5%	60%	-13%
COc1ccc(C(=O)COC(=O)CCN2C(=O)C3C4C=CC(C5CC45)C3C2=O)cc1 (stereo not drawn)	16%	-2%	3%	25µM*	46%	37%
CC(=O)OCc1nc2sc(C)c(C)c2c(=O)[nH]1	-19%	-20%	-4%	-14%	-22%	?
CCCCSc1nc(C)cc(C)c1S(=O)(=O)c1ccccc1C	?	-10%	?	10%	-21%	10µM*
Cc1ccc2oc(=O)c3cc(C(=O)NCCN4CCc5ccccc5C4)sc3c2c1	4.7µM*	-7%	2%	2%	1%	?
COc1ccc(NC(=O)CSC2=Nc3ccccc3C3=NC(CC(=O)NCc4ccc(F)cc4)C(=O)N23)cc1 (stereo not drawn)	.	.	0%	10%	.	.
CCc1ccc(-c2nc(CS(=O)CC(=O)O)c(C)o2)cc1 (stereo not drawn)	125%	-3%	-7%	0.35µM*	-16%	101%
Cc1cc(C)c(S(=O)(=O)NCc2ccccn2)c(C)c1	6%	-6%	-11%	-7%	-10%	0%
Cc1cc(C)c(NC(=O)C(C)Sc2nnc(-c3ccco3)n2-c2ccccc2)c(C)c1 (stereo not drawn)	-10%	-3%	?	-3%	-5%	26%
Cc1cc(C(=O)OCC(=O)NCc2ccco2)c(C)n1-c1ccc(F)cc1	8.3µM*	-15%	-2%	?	-3%	?
CCOc1ccc(NC(=O)C(=O)NCCc2sc(-c3ccc(C)cc3)nc2C)cc1	.	.	4%	6%	.	.
CCN1CCN(c2ccc(S(=O)(=O)N3CCOCC3)cc2NC(=O)CCC(C)C)CC1	?	-6%	0%	1%	75%	-6%
COc1ccccc1NC(=O)C1CCN(S(=O)(=O)c2cn(C)cn2)CC1	.	.	-4%	5%	.	.
Cc1ccc(C2=NN(C(=O)c3ccccc3F)C(c3ccccc3F)C2)cc1 (stereo not drawn)	4.1µM*	-7%	-3%	10%	-45%	-42%
CC(C)N1C(=S)N(Cc2ccco2)C(=O)C1CC(=O)Nc1ccccc1 (stereo not drawn)	1µM*	-1%	-12%	40µM*	-2%	?
O=C(CCc1nnc2n(Cc3ccc(Cl)cc3)c(=O)c3ccccc3n12)N1CCN(c2ccccn2)CC1	?	13%	-7%	-10%	42%	?
CCCCC1=NN(C(=O)c2cccnc2)C(O)(C(F)(F)F)C1 (stereo not drawn)	147%	-1%	?	6%	-9%	7%
CN(CC(=O)N(C)CC(=O)Nc1c(Cl)cccc1Cl)Cc1ccc(Br)s1	22%	15%	-13%	-31%	25%	-24%
Oc1c(N=NC(=S)Nc2ccccc2F)c2ccccc2n1Cc1ccccc1Cl	5.2µM*	2%	7%	0%	-39%	?
Cc1c(NC(=O)/C=C/c2ccc(S(=O)(=O)N3CCOCC3)cc2)c(=O)n(-c2ccccc2)n1C	4%	-2%	1%	-4%	-17%	15%
CC(=O)c1ccc(N2CCN(S(=O)(=O)c3ccc4c(c3)CC(C)N4C(=O)C3CC3)CC2)cc1 (stereo not drawn)	7.4µM*	6%	-13%	3%	-3%	?
SMILES	Pf growth 48h	SARS PLP yeast	AmpC detergent	Sm TGR inh	AmpC inh no detg	Pf growth 96h
CCOC(=O)c1c(C)sc(-c2c(-c3ccc4c(c3)OCCO4)[nH]c3c2c(=O)[nH]c(=O)n3C)c1O	.	.	14%	-3%	.	.
COc1cc(C(C(=O)NC(C)(C)C)N(C(=O)CNC(=O)c2cccs2)c2cccnc2)cc(OC)c1OC (stereo not drawn)	-7%	0%	-7%	7%	-7%	-20%
CN(C)c1nc(SCc2ccccc2Cl)nc2c1CCCC2	?	-40%	4%	11%	-7%	?
Cc1ccc(C2C(=O)N(C3CCCCCC3)CC(=O)N2CCC2=CCCCC2)cc1 (stereo not drawn)	.	.	6%	43%	.	.
COc1ccc2c(Sc3ccc(C)cc3)c(C(=O)NCc3ccc(F)cc3)[nH]c2c1	.	.	24%	45µM*	.	.
Cn1c(/C(C#N)=C/c2ccc(O)cc2)nc2ccccc21	-4%	-1%	-10%	8%	-51%	2.3µM*
CCc1ccc(OCC(=O)NC2CCCCC2)c(Br)c1	1%	-4%	5%	2%	-18%	12µM*
N#Cc1c2c(c(NCCOCCO)n3c1nc1ccccc13)CCCC2	?	-1%	-7%	-2%	-13%	-16%
Cc1ccc(/C=N/Nc2cn[nH]c(=O)n2)o1	35%	0%	-3%	50%	-33%	11%
O=[N+]([O-])c1ccc(Cc2cncc(O)c2)cc1	-15%	-1%	-9%	-10%	-6%	23%
CCCCCOc1ccc(C(=O)N(Cc2ccccc2)C2CCS(=O)(=O)C2)cc1 (stereo not drawn)	.	.	-7%	-3%	.	.
COc1ccc(-c2nc(CS(=O)CC(=O)NC(C)CCc3ccccc3)c(C)o2)cc1OC (stereo not drawn)	-13%	-3%	-6%	32µM*	145%	-18%
Cc1nc2ccccn2c1C(=O)N/N=C/c1ccc([N+](=O)[O-])o1	?	-1%	-8%	14µM*	-24%	2.1µM*
Cn1c(=O)[nH]c(=O)c2c1nc(N1CCCCC1)n2CCCSc1nc2ccccc2s1	?	10%	-2%	-4%	78%	4.1µM*
COC(=O)C1=NN(N=O)C2(CC(=O)N(c3cc(C)cc(C)c3)C2=O)C1 (stereo not drawn)	.	11%	2%	25µM*	-32%	-4%
COc1ccc(NC(=O)CSC2=Nc3ccccc3C3=NC(CCC(=O)NCc4ccc(F)cc4)C(=O)N23)cc1Cl (stereo not drawn)	.	.	-10%	-2%	.	.
CNC(=S)N/N=C/c1c(C)c(C(=O)c2ccc(F)cc2)n2ccccc12	8.3µM*	-1%	-10%	-6%	-22%	3.3µM*
CCCN(CCC)CCCNC(=O)c1cc2c(-c3ccc(OC)c(OC)c3)nn(C)c2s1	2.1µM*	0%	1%	-20%	-3%	1%
COc1ccccc1CCNC(=O)C(=O)NCC(c1ccco1)S(=O)(=O)c1ccccc1 (stereo not drawn)	.	.	4%	35µM*	.	.
